The list is not random: actives were taken first. Their share in the collection is about 4.7%.
D1 PAM: enhances dopamine response at the human D1 receptor. HEK293 TREx D1 cells, calcium flux, dopamine EC20 potentiation. AID 504651. P21728. potentiation, % at 10 µM. actives 0.036% (n = 360,000); in the data active means potentiation above about 30%; further: 0% is about no effect
D1 antag: blocks dopamine activation of the human D1 receptor | P21728 | activity change, negative = inhibition, % at 10 µM | actives 3.2% (n = 360,000) | HEK293 TREx D1 cells, calcium flux, dopamine EC80; stronger effect = lower value; in the data active means activity change below about -30%; further: on the % scale 0 is the no-effect control and ±100 the full control effect
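After overnight tetracycline induction at 30 C, force-coupled D1 HEK293 cells took up a no-wash calcium dye at room temperature. Compounds were added and monitored 180 s, and the response to EC80 dopamine was then recorded.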
D1 agonist: human D1 receptor agonism | P21728 | HEK293 T-REx D1 cells, calcium flux, agonist mode | activation, % at 2 µM | actives 1% (n = 360,000); further: 0% is about no effect
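Inducible HEK293 T-REx D1 cells, force-coupled to calcium signalling, were plated at 4000 cells/well with tetracycline and held overnight at 30 C. After no-wash calcium dye loading, compound-evoked calcium rise over 180 s flagged agonists.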
TRHR enhancer: allosterically enhances the human TRH receptor; enhancement, % at 2 µM; TRHR cells, fluo-8 calcium fluorescence, EC20 TRH enhancement; P34981; AID 493056; actives 0.66% (n = 360,000); in the data active means enhancement above about 30%; further: 0% is about no effect
Target sequence (P34981 whole entry, looked up): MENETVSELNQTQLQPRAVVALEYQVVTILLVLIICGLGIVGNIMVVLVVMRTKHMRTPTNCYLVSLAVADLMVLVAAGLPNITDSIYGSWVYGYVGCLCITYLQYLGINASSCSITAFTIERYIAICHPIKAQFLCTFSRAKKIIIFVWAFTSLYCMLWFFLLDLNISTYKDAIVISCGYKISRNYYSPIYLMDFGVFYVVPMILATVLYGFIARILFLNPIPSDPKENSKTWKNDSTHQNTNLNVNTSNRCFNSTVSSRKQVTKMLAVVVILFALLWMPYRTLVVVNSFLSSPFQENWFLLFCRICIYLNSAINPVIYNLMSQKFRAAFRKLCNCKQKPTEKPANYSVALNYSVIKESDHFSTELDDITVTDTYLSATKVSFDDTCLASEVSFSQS
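Enhancer read-out: after compound pinning and an initial kinetic agonist-mode read, an EC20 of TRH (10 nM final) was injected and fluo-8 calcium signal (Ex 480/Em 530) followed at 1 s/cycle for 100 cycles in TRHR-expressing cells.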
TRHR ag: TRH receptor (human) agonism; activation, % at 2 µM; TRHR cells, calcium flux fluo-8, FDSS agonist mode; actives 0.18% (n = 360,000); P34981; further: 0% is about no effect
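TRHR-expressing cells, plated overnight in medium with 10% serum, were loaded with fluo-8 calcium dye at room temperature. After a 10 s baseline, library compound was pin-added and calcium release was recorded kinetically (ex 480/em 530) as agonist response.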
* = called active by the depositor. Unless noted, no stated cut-off is given here; in the data, active means activation above about 30%; inactive means the rest.

How did CC(=O)Nc1ccc(S(=O)(=O)Oc2ccc(C(=S)N3CCCCC3)cc2)cc1 do in these assays?
D1 PAM: -9; D1 antag: -33*; D1 agonist: 26; TRHR enhancer: -14; TRHR ag: 0

Results for CCN(C(=O)COC(=O)c1ccccc1NCCO)c1cccc2ccccc12 ?
D1 PAM: -3; D1 antag: -43*; D1 agonist: 2; TRHR enhancer: -13; TRHR ag: 0

What do the screens show for `COc1ccc(-c2cc(C(F)(F)F)nc(SCCC(=O)Nc3cccc(O)c3)n2)cc1`?
D1 PAM: -8; D1 antag: -15; D1 agonist: 3; TRHR enhancer: 4; TRHR ag: -1

Results for CCN(CC)c1cccc(OC2=NS(=O)(=O)c3ccccc32)c1 ?
D1 PAM: -1; D1 antag: 10; D1 agonist: 4; TRHR enhancer: 37*; TRHR ag: -2

Results for CC(C)(C)OC(=O)Cc1nnc(-c2cc3ccccc3[nH]2)s1 ?
D1 PAM: 0; D1 antag: 8; D1 agonist: 2; TRHR enhancer: -3; TRHR ag: 1

What do the screens show for `Cc1ccn2c(=O)cc(COc3ccc(NC(=O)COc4ccccc4)cc3)nc2c1`?
D1 PAM: -1; D1 antag: 8; D1 agonist: 0; TRHR enhancer: 0; TRHR ag: 0

Results for CCCCCCc1cc2cc(S(=O)(=O)c3ccc(Cl)cc3)c(=O)oc2cc1O ?
D1 PAM: -2; D1 antag: -6; D1 agonist: 32*; TRHR enhancer: -8; TRHR ag: 12

How did O=C(CO)N/N=C/c1ccccc1F do in these assays?
D1 PAM: 4; D1 antag: 4; D1 agonist: 3; TRHR enhancer: -6; TRHR ag: 0

Results for O=C1CC(N2CCN(c3ccc(O)cc3)CC2)C(=O)N1Cc1cccs1 (stereo unspecified) ?
D1 PAM: 4; D1 antag: 4; D1 agonist: 0; TRHR enhancer: 4; TRHR ag: 0

Results for CCOC(=O)C1CCN(C(=O)c2cc3cc(Br)ccc3oc2=O)CC1 ?
D1 PAM: -4; D1 antag: 34; D1 agonist: -1; TRHR enhancer: -4; TRHR ag: 0

What do the screens show for `Cc1cc(C)c(NC(=O)CSc2nc(=O)n(Cc3cccnc3)c3c2CCC3)c(C)c1`?
D1 PAM: 3; D1 agonist: 4; TRHR enhancer: 2; TRHR ag: -1

Results for Cc1ccc(CN(Cc2ccco2)C(=O)COc2ccc(C(C)C)cc2)cc1 ?
D1 PAM: 1; D1 antag: -56*; D1 agonist: 46*; TRHR enhancer: 4; TRHR ag: -1

What do the screens show for `CCN1CCN(c2cc(C)c3cc(NC(=O)/C=C/c4ccc(C)cc4)ccc3n2)CC1`?
D1 PAM: 0; D1 antag: -5; D1 agonist: -1; TRHR enhancer: 8; TRHR ag: 0

How did COc1ccc(C2CC(=O)Nc3c2c(=O)[nH]c2nc4ccccc4n32)cc1 (stereo unspecified) do in these assays?
D1 PAM: -3; D1 antag: -13; D1 agonist: -1; TRHR enhancer: 21; TRHR ag: 0

What do the screens show for `O=C(CCn1c(=O)c2cccn2c2cccnc21)NCc1ccccc1F`?
D1 PAM: 2; D1 antag: 1; D1 agonist: -1; TRHR enhancer: 4; TRHR ag: 0

How did CCn1c2c(c(=O)n3ncc(C(=O)N4CCN(c5ccc(Cl)cc5)CC4)c13)CN(Cc1ccc(OC)cc1)CC2 do in these assays?
D1 PAM: -3; D1 antag: -46*; D1 agonist: 10; TRHR enhancer: 1; TRHR ag: 0

What do the screens show for `NC(=NCc1ccccc1)c1cccc([N+](=O)[O-])c1`?
D1 PAM: -5; D1 antag: 9; D1 agonist: 3; TRHR enhancer: 5; TRHR ag: 2

How did O=C(N/N=C/c1ccsc1)c1c[nH]c2ccccc12 do in these assays?
D1 PAM: -2; D1 antag: -46*; D1 agonist: 3; TRHR enhancer: -2; TRHR ag: 0

What do the screens show for `CC/C(=N\NC(=S)Nc1cccc(C)c1)c1ccccc1`?
D1 PAM: -5; D1 antag: 1; D1 agonist: 4; TRHR enhancer: -4; TRHR ag: 0

What do the screens show for `c1ccc(-c2ccccc2OCCCCN2CCCCCC2)cc1`?
D1 PAM: -12; D1 antag: -35*; D1 agonist: 28; TRHR enhancer: 3; TRHR ag: 0

How did COC(=O)c1ccc(-n2c(/C=C\c3cccc(Br)c3)nc3ccccc3c2=O)cc1 do in these assays?
D1 PAM: -2; D1 antag: -32*; D1 agonist: 4; TRHR enhancer: 0; TRHR ag: 0

How did COc1ccc2cc(C(=O)NCc3ccccc3CN3CCCC3)ccc2c1 do in these assays?
D1 PAM: -15; D1 antag: -64*; D1 agonist: 3; TRHR enhancer: -1; TRHR ag: 1

Results for Cc1cc(C)n(-c2ccc(C(=O)Nc3cccc(S(=O)(=O)N(C)C)c3)cc2)n1 ?
D1 PAM: -6; D1 antag: -15; D1 agonist: 6; TRHR enhancer: 1; TRHR ag: 0

How did CC(C)C1N(C(=O)CN2CCCC2)CCN1S(=O)(=O)c1ccccc1 (stereo unspecified) do in these assays?
D1 PAM: -12; D1 antag: -45*; D1 agonist: 5; TRHR enhancer: -2; TRHR ag: 1

Results for Cc1ccccc1S(=O)(=O)Nc1cccnc1 ?
D1 PAM: -4; D1 antag: 1; D1 agonist: 1; TRHR enhancer: -1; TRHR ag: 0

What do the screens show for `O=c1ccn(-c2cccc(C(F)(F)F)c2)nc1-c1ccn(-c2ccccc2)n1`?
D1 PAM: -4; D1 antag: -38*; D1 agonist: -1; TRHR enhancer: -5; TRHR ag: 0

Results for CCOC(=O)N1CCC(NC(=O)c2ccc3c(c2)N(Cc2ccc(F)cc2)C(=O)c2ccccc2S3=O)CC1 (stereo unspecified) ?
D1 PAM: -2; D1 antag: 2; D1 agonist: 2; TRHR enhancer: 37*; TRHR ag: 1

What do the screens show for `C=CCn1c(SCC(=O)N(CC)CC)nc(O)cc1=O`?
D1 PAM: 1; D1 antag: -2; D1 agonist: 3; TRHR enhancer: 0; TRHR ag: 0

How did Cc1nc2nncn2c(NCc2ccc(F)cc2)c1C do in these assays?
D1 PAM: -2; D1 antag: -17; D1 agonist: 5; TRHR enhancer: -5; TRHR ag: 1

How did CSC1=NCCN1S(=O)(=O)c1ccc(NC(C)=O)cc1 do in these assays?
D1 PAM: -5; D1 antag: 8; D1 agonist: 1; TRHR enhancer: 1; TRHR ag: 0

Results for COc1cccc(C(=O)NCC(c2ccc(N(C)C)cc2)N2CCc3ccccc32)c1OC (stereo unspecified) ?
D1 PAM: 1; D1 antag: -1; D1 agonist: 0; TRHR enhancer: 6; TRHR ag: 0

Source: PubChem
